Results on 5 compounds are retold here after PubChem BioAssay.

The source made the active and inactive calls. Unless noted, no rule for the calls is given here.

Test [1] in a line: compounds binding Alexa647 anti-His antibody – biochemical, small-molecule microarray, 635 nm fluorescence, artefact control for SMM control protein annotation, primary screen (AID 1128).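 Also: score merges feature fluorescence with signal-to-noise for each printed compound spot.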 The following applies: higher = more signal.
For test [2], the system named is Human papillomavirus type 1a E7 protein (residues 1-88). Put plainly: HPV1a E7 small-molecule binders, primary screen, biochemical, small-molecule microarray, residues 1-88, 635 nm (AID 1129). The settings on record: small-molecule microarray binding, fluorescence 635 nm; higher = more signal.
The target of test [3] is Focal adhesion kinase 1 (Homo sapiens) (UniProt Q05397). Put plainly: PTK2 protein binding on printed compound slides – biochemical, small-molecule microarray, 635/667 nm fluorescence, BSA, DTT, primary screen (AID 1130).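 Also: composite of spot emission at 667 nm and signal to noise over triplicate slides.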 The settings on record: 635 nm fluorescence, higher = more signal.
Chain of Focal adhesion kinase 1 (Homo sapiens) (Q05397 whole entry, looked up): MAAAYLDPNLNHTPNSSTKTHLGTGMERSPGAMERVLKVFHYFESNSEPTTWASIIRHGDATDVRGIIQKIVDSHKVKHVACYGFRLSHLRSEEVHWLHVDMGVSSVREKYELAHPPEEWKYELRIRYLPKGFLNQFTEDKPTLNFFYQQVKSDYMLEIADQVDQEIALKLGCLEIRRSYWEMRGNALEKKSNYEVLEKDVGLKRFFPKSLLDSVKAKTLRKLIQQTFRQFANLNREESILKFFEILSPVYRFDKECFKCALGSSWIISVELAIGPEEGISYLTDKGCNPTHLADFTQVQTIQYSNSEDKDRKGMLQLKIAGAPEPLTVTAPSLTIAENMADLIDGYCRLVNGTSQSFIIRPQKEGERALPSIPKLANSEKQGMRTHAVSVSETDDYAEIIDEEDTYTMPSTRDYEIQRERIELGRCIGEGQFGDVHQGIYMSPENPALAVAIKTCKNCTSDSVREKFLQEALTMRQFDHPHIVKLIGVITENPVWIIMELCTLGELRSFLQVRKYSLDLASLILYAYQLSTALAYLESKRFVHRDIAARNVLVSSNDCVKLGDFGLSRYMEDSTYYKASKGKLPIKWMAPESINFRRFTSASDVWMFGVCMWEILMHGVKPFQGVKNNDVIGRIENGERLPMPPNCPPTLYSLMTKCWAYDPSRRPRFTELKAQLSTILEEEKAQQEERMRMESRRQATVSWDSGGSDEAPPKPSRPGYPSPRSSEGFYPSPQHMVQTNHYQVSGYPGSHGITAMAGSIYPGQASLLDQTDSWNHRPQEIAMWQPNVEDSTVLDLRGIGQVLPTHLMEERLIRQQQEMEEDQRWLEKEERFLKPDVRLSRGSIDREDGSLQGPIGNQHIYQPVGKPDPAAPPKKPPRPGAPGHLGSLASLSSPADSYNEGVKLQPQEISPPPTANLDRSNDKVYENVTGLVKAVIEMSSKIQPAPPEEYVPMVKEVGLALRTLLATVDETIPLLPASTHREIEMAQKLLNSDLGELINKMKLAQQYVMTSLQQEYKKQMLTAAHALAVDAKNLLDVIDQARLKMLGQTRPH
For test [4], the system named is Fibrinogen (Alexa647-labelled). The test can be described thus: Alexa647-fibrinogen binding to printed small molecules – biochemical, small-molecule microarray, 635/667 nm fluorescence, artefact control for SMM control-protein annotation, profiling panel (AID 1131).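 Also: z-score merges 667 nm fluorescence with per-spot signal-to-noise over triplicate slides.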 The settings on record: fibrinogen-A647 binding fluorescence, higher = more signal.
Test [5] deals with Follistatin (Homo sapiens) (UniProt P19883). The test can be described thus: FST protein binding to printed compounds – biochemical, small-molecule microarray, 635/667 nm fluorescence, primary screen (AID 1132). The settings on record: 635 nm fluorescence, higher = more signal.
Chain of Follistatin (Homo sapiens) (P19883 whole entry, looked up): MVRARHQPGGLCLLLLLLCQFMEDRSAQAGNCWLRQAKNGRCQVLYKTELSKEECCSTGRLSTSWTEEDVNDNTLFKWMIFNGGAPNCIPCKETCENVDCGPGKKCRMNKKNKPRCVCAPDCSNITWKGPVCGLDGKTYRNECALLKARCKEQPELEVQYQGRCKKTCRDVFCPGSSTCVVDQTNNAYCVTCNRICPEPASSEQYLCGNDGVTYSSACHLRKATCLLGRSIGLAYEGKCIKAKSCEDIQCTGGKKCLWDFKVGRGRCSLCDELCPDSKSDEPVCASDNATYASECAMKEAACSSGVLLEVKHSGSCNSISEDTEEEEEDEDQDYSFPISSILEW
In test [6] the target is Fibroblast growth factor 2 (Homo sapiens) (UniProt P09038). The test can be described thus: basic fibroblast growth factor binding to printed compounds – biochemical, small-molecule microarray, 635/667 nm fluorescence, primary screen (AID 1133). The settings on record: FGF2, fluorescence 635/667, higher = more signal.
Chain of Fibroblast growth factor 2 (Homo sapiens) (P09038 whole entry, looked up): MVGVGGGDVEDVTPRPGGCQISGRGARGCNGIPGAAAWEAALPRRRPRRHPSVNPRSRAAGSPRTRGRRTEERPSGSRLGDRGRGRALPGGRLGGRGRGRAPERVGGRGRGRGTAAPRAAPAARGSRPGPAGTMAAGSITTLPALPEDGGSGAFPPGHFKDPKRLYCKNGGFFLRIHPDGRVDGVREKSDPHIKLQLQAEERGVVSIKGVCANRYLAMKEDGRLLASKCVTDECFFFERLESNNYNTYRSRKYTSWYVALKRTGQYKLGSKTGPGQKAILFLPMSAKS
Test [7] is described as follows: JC-1 mitochondrial potential readout, lung cancer cells – cell-based, A549, JC-1 fluorescence, basal, 24 h, 100 nL, profiling panel (AID 1138).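 Also: A549 lung adenocarcinoma cells under basal conditions with no added stimulus; test concentration not given here.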 The following applies: higher = more signal.
Test [8] relates to Lefty1. Put plainly: Lefty1 protein binding to printed compounds – biochemical, small-molecule microarray, 635/667 nm fluorescence, primary screen (AID 1139). The settings on record: fluorescence 635/667, higher = more signal.
For test [9], the system named is wheat germ agglutinin (Triticum aestivum), Alexa647-labelled. The test can be described thus: Alexa647-WGA lectin binding to printed small molecules – biochemical, small-molecule microarray, 635/667 nm fluorescence, artefact control for SMM control-protein annotation, profiling panel (AID 1140).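 Also: score merges 667 nm feature emission with signal to noise over triplicate slides.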 The settings on record: WGA-A647 binding, 635 nm fluorescence, higher = more signal.

Test [10] concerns the target Luciferin 4-monooxygenase (Photinus pyralis) (UniProt P08659). Put plainly: inhibition of purified Photinus pyralis luciferase – biochemical, luminescence, purified enzyme, 2006 set, primary screen (AID 1141).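 Also: cell-free assay with purified firefly luciferase at 100 ng per well in PBS; test concentration not given here.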 The following applies: purified firefly luciferase, SteadyGlo luminescence, 30 min; higher = more signal, called active from +8 up or from −8 down.
Test [11] has as its system Wnt5a (protein binding on small-molecule microarray). The test can be described thus: small molecules binding Wnt5a protein – biophysical, small-molecule microarray, 635/667 nm fluorescence, primary screen (AID 1142).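 Also: fluorescence read at 667 nm with signal to noise per printed feature.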 The settings on record: 635 nm fluorescence, higher = more signal.
Test [12] can be described thus: ATP-based viability of Huh7 replicon cells – cell-based, CellTiter-Glo luminescence, basal, 48 h, cytotoxicity control for HCV replication inhibitor project, primary screen (AID 1143).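 Also: Huh7 hepatoma cells carrying a hepatitis C replication reporter with no stimulus; test concentration not given here.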 The following applies: higher = more signal, called active from +8 up or from −8 down. (A replicon is a self-replicating genome or part of one, used to study replication in cells.)
A short description of test [13]: Pseudomonas biofilm growth suppression – PAO1 strain, BacTiter-Glo luminescence, LB-PBS, primary screen (AID 1144). The settings on record: P. aeruginosa PAO1 biofilm, 12 h, higher = more signal.
Test [14] in a line: basal CRE-LacZ reporter activity in PC12 – cell-based, unstimulated, primary screen (AID 1145). The following applies: no forskolin, luminescence, 4.5 h, higher = more signal, called active from +8 up or from −8 down.
Test [15] in a line: forskolin-driven CRE-LacZ activity in PC12 – cell-based, CRE-LacZ reporter, forskolin-stimulated, primary screen (AID 1146).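 Also: PC12 cells with 6xCRE LacZ reporter stimulated by forskolin 10 µM; beta-galactosidase reporter signal reflecting CREB driven transcription.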 The settings on record: luminescence, 4.5 h, higher = more signal, called active from +8 up or from −8 down.
Test [16] deals with Streptavidin (Streptomyces avidinii) (UniProt P22629). Put plainly: compounds binding control protein streptavidin – biophysical, small-molecule microarray, 635/667 nm fluorescence, artefact control for SMM compound annotation, primary screen (AID 1147).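 Also: signal reflects streptavidin binding to arrayed compounds as a control protein.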 The settings on record: higher = more signal.
Chain of Streptavidin (Streptomyces avidinii) (P22629 whole entry, looked up): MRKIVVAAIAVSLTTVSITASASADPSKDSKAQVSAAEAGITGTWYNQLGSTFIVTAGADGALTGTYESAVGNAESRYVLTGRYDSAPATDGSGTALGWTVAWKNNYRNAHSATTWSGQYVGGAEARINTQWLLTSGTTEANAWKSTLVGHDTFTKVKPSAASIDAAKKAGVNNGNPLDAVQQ
Test [17] can be described thus: probe aInhba binding on compound microarray – biochemical, small-molecule microarray, 635/667 nm fluorescence, primary screen (AID 1148).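 Also: score merges 667nm spot fluorescence with signal-to-noise for antibody binding to printed compounds.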 The settings on record: higher = more signal.
Test [18] concerns the target Torsin-1A (Homo sapiens) (UniProt O14656). Put plainly: TOR1A wild-type binding on microarray – cell lysate, small-molecule microarray, lysate, 635/667 nm, primary screen (AID 1149). The following applies: COS7 hTOR1A-WT lysate, 635 nm fluorescence, higher = more signal.
Test [19] shares this target. The test can be described thus: torsin A mutant lysate binding on microarrays – cell lysate, small-molecule microarray, COS7 lysate, 635/667 nm fluorescence, primary screen (AID 1150).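 Also: score pools 667 nm emission and signal to noise measuring lysate protein binding.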 The settings on record: COS7 hTOR1A mutant lysate, 635 nm fluorescence, higher = more signal.
Test [20] deals with Sonic hedgehog protein (Shh). Put plainly: Sonic hedgehog microarray binding compounds – biochemical, small-molecule microarray, 635/667 nm fluorescence, primary screen (AID 1151).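 Also: Shh protein binding to compounds spotted on small-molecule microarray slides; score combines spot fluorescence intensity with signal-to-noise across triplicate slides.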 The settings on record: 635 nm fluorescence, higher = more signal.

Chain of Torsin-1A (Homo sapiens) (O14656 whole entry, looked up): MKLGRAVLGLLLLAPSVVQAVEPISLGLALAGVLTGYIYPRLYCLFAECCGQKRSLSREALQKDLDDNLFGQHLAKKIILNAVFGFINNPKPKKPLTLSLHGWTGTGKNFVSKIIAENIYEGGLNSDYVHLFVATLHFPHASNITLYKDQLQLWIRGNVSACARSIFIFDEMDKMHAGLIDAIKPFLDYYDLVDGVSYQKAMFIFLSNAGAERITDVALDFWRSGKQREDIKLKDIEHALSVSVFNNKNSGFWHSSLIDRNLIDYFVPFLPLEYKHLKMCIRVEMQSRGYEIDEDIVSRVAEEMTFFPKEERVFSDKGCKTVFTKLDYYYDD
Chain of Luciferin 4-monooxygenase (Photinus pyralis) (P08659 whole entry, looked up): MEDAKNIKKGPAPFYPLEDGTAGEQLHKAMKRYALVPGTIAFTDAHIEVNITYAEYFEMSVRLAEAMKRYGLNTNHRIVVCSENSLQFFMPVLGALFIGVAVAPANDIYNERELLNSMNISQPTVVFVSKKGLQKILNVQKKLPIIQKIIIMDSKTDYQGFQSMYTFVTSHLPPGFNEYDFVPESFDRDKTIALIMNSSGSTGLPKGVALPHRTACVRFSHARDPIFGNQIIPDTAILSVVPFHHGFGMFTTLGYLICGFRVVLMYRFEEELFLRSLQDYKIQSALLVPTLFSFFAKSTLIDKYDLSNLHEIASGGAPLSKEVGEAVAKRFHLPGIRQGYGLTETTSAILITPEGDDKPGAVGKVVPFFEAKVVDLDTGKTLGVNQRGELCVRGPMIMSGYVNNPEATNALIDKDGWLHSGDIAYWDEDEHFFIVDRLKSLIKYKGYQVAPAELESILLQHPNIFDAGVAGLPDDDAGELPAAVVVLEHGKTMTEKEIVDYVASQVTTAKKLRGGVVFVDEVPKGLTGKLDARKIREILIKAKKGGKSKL

For the compound `CO[C@H]1COC(=O)CC=C[C@@H](C)[C@H](NS(=O)(=O)c2ccc(C)cc2)COC(=O)CCC[C@@H]1C`, the composite z-score was 0.167 in test [1]; -0.21 in [2]; 0.193 in [3]; 0.19 in test [4]; 0.785 in test [5]; 0.579 in test [6]. Moreover, the composite z-score is 0.962 in test [8]; -0.0807 in test [9]; 0.118 in test [11]; 0.439 in test [16]; -0.239 in [17]; 0.815 in test [18]. Also, the composite z-score in [19] worked out at 0.819; in test [20] it was 0.417. Besides, the z-score in test [7] is -1.07; in [10], 1.03 (inactive); in test [12] it was -0.279 (inactive); in test [13] it was -0.365 (inactive); in test [14] it was -1.13 (inactive); in [15], -0.198 (inactive).

For the compound `C=CC1=C[C@H](O)[C@@H]2O[C@@H]2C12OCCCO2`, the composite z-score is 0.837 in test [1]; 0.661 in test [2]; 0.172 in test [3]; 0.429 in [4]; -0.285 in test [5]; 0.151 in test [6]. Further, the composite z-score was 0.0863 in [8]; -0.159 in test [9]; 0.398 in test [11]; 0.281 in test [16]; -0.0695 in test [17]; 0.468 in test [18]. The composite z-score is 0.752 in test [19] and -0.262 in [20]. Besides, the z-score was -0.722 in test [7]; 0.571 (inactive) in [10]; 0.17 (inactive) in test [12]; 0.658 (inactive) in [13]; -0.0732 (inactive) in [14]; 0.197 (inactive) in test [15].

For the compound `COC(=O)CC=C[C@@H](C)[C@H](OCc1cccc(-c2ccccc2)c1)C1CCCCC1`, the composite z-score is -0.791 in [1]; -0.46 in test [2]; -0.0125 in test [3]; -0.14 in [4]; 0.768 in test [5]; -0.226 in [6]. The composite z-score in [8] is 0.0133; in test [9], 0.534; in test [11] it was -0.106; in test [16], 1.85; in test [17], -0.176; in [18], 0.439. In addition, the composite z-score was -0.17 in test [19] and 0.412 in [20]. The z-score was 0.237 in test [7]; -0.0245 (inactive) in test [10]; -0.44 (inactive) in test [12]; 0.125 (inactive) in [13]; 0.68 (inactive) in test [14]; -0.198 (inactive) in [15].

With `CC(CCN1CCCCc2nc(C)c(C)cc21)=NOC[C@@H](C)[C@H](OCc1ccccc1)C(C)C`, the composite z-score was 1.59 in test [1]; -0.824 in [2]; -0.0923 in test [3]; -2.81 in [4]; -2.3 in test [5]; -0.84 in test [6]. Besides, the composite z-score in test [8] is -0.795; in test [9], -0.614; in test [11], -0.876; in test [16], -2.45; in test [17], -0.37; in test [18], -1.62. The composite z-score in test [19] is -1.49; in test [20] it was -0.689. The z-score in [7] is 0.37; in test [10] it was -0.486 (inactive); in [12], -1.07 (inactive); in test [13], -0.4 (inactive); in test [14], 0.262 (inactive); in [15], 0.264 (inactive).

With `COC(=O)CC=C[C@@H](C)[C@@H](C=NO[C@@H]1O[C@H](COC(C)=O)[C@@H](OC(C)=O)[C@H](OC(C)=O)[C@H]1OC(C)=O)OC`, the composite z-score was 0.662 in test [1]; 0.036 in test [2]; 0.107 in [3]; -0.0528 in test [4]; -0.186 in [5]; -0.347 in test [6]. Moreover, the composite z-score in [8] was -0.268; in [9], -0.421; in [11], 0.359; in test [16] it was -0.769; in test [17], -0.165; in test [18], 0.698. In addition, the composite z-score in [19] was found to be 0.32; in test [20], 0.0568. Moreover, the z-score is -0.361 in [7]; 0.86 (inactive) in [10]; 0.36 (inactive) in test [12]; -0.743 (inactive) in [13]; 0.834 (inactive) in test [14]; 0.0774 (inactive) in test [15].
